Source: PubChem BioAssay (NCI)
This is part of a sample that, as a whole, favours compounds with a hit. Of some 79,000 tested, about 15% had one in any assay. No stated cut-off is given here; in the data, active means growth inhibition above about 70%; inactive means the rest.

Legend:
[1] = NCI Yeast Anticancer Drug Screen. Data for the rad50 strain (AID 155);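 further: 0% = growth of vehicle-only cultures of the same strain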; details: S. cerevisiae rad50 strain growth inhibition; at 50.0 µM; active compounds read high
Outline: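 Growth of the mutant yeast was measured after compound exposure and referenced to vehicle-treated cultures.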

[2] = NCI Yeast Anticancer Drug Screen. Data for the mec2-1 strain (AID 157); details: S. cerevisiae mec2-1 strain, at 50.0 µM, active compounds read high
Outline: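 Strain: mec2-1 (DNA repair/cell cycle alteration). Compound exposure, then growth measured; inhibition expressed relative to vehicle.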

[3] = NCI Yeast Anticancer Drug Screen. Data for the sgs1 mgt1 strain (AID 161);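 further: 0% = growth of cultures given vehicle only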; details: S. cerevisiae sgs1 mgt1 strain, at 50.0 µM, active compounds read high
Outline: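 Mutant yeast exposed to compound; growth scored against vehicle-only wells.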

[4] = NCI Yeast Anticancer Drug Screen. Data for the cln2 rad14 strain (AID 165);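 further: 0% = growth equal to vehicle treated cultures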; details: S. cerevisiae cln2 rad14 strain, at 50.0 µM, active compounds read high
Outline: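 Compounds are applied to the cln2 rad14 yeast strain, and growth is then compared with that of vehicle-treated cultures to give inhibition.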

[5] = NCI Yeast Anticancer Drug Screen. Data for the bub3 strain (AID 167); details: S. cerevisiae bub3 mutant strain, at 50.0 µM, active compounds read high
Outline: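 Whole-cell yeast assay. The mutant strain was incubated with compounds, and growth inhibition was determined by comparison with vehicle-treated cells.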

[6] = NCI Yeast Anticancer Drug Screen. Data for the mlh1 rad18 strain (AID 175); details: S. cerevisiae mlh1 rad18 strain growth inhibition; at 50.0 µM; active compounds read high
Outline: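 Read-out is yeast growth inhibition, calculated against vehicle-only controls. The compound was applied to a strain engineered with DNA damage repair alterations.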

Measured: growth inhibition

CC(C)NCCc1c[nH]c2ccccc12
inactive: [1] 3% | [2] -7.15% | [3] 12.4% | [4] -60% | [5] 13.3% | [6] 1.65%

N#Cc1ccc(Cc2ccccn2)cc1Cl
inactive: [1] -1.55% | [2] -1.55% | [3] -8.9% | [4] 2.1% | [5] -18.9% | [6] 4.25%

COc1ccc(N2C(=O)C3C4c5ccccc5C(C3C2=O)[n+]2ccccc24)cc1 (stereo unspecified)
inactive: [1] 27.2% | [2] -14.1% | [3] 9.7% | [4] -49.5% | [5] -0.45% | [6] 10.6%

CC[As](=O)(O)CCCc1ccccc1
inactive: [1] 5.55% | [2] 32.9% | [3] 14.9% | [4] 3.1% | [5] -0.15% | [6] -2.05%

CCC1(c2ccc(C)cc2)C(=O)NC(=S)NC1=O
inactive: [1] 6.1% | [2] -8.15% | [3] 17.2% | [4] 28.6% | [5] 14% | [6] 11.8%

c1cc2[se][se]c3c4cccc5[se][se]c(c(c1)c23)c54
inactive: [1] 1.05% | [2] -8.7% | [3] -26.8% | [4] -3.95% | [5] -1.8% | [6] -31.1%

ClCCN(CCCl)c1ncnc2c1ncn2Cc1ccccc1
inactive: [1] 2.9% | [2] 17.4% | [3] 15.6% | [4] -12.6% | [5] -1.95% | [6] -0.4%

Clc1ccc(-c2ccccc2)cc1Cl
inactive: [1] 12.9% | [2] -12.5% | [3] -8.85% | [4] -0.8% | [5] 14.6% | [6] 1.9%

CC(=O)[CH-]C(C)=O.CC(=O)[CH-]C(C)=O.CC(=O)[CH-]C(C)=O.CCC(=O)O.[Zn+2].[Zn]
inactive: [1] -20.9% | [2] -9.35% | [3] -18.4% | [4] -38% | [5] -0.15% | [6] -26.3%

O[As](O)O.S=C(S)c1ccccc1S
inactive: [1] 7.55% | [2] -13% | [3] 18.7% | [4] 28% | [5] 1.75% | [6] 24.9%

CC(C)NC(=O)N1C2C3CCC(C)(OC3(C)C)C21 (stereo unspecified)
inactive: [1] -16.5% | [2] -21.4% | [3] 3.7% | [4] -9.35% | [5] -14.9% | [6] -12.2%

CCCCOC(=O)c1ccccc1C(=O)OCc1ccccc1
inactive: [1] -3.45% | [2] -11.7% | [3] -2.85% | [4] -43.7% | [5] 2.8% | [6] -5.25%

C[N+]1(C)C2CCC1CC(O)C2 (stereo unspecified)
inactive: [1] 5.45% | [2] -9.85% | [3] 3.55% | [4] 23.1% | [5] -6.35% | [6] 3.6%

C1CC[N-]CC1.CN(C)P(=O)(N(C)C)N(C)C.OO.OO.[O]=[Mo]
inactive: [1] 11.3% | [2] -16% | [3] 15.6% | [4] 17.4% | [5] 11.9% | [6] 15.7%

c1cc[n+]2c(c1)-c1cccc[n+]1CC2
inactive: [1] 65.8% | [2] 11% | [3] 52.7% | [4] 26% | [5] 19.3% | [6] 53.1%

CCC1CN1CCC(=O)Nc1ccccc1 (stereo unspecified)
inactive: [1] -2.8% | [2] -13.1% | [3] -14.2% | [4] -35.2% | [5] -17.6% | [6] 6.3%

CN1CN(c2ccccc2)C2(CCN(CCCN(C)c3ccc(F)cc3)CC2)C1=O
inactive: [1] 0.1% | [2] -0.4% | [3] 6.35% | [4] 5.85% | [5] 3.35% | [6] 17.3%

CN(C)C(=S)Oc1ccc(Cl)cc1S(=O)(=O)F
inactive: [1] 53.6% | [2] 14.2% | [3] 32.4% | [4] 20.4% | [5] -6.7% | [6] 9.6%

C[N+](C)(C)CC1(COC(=O)C(O)(c2ccccc2)c2ccccc2)CCCCC1
inactive: [1] -3.5% | [2] 6.45% | [3] -16.8% | [4] -7.2% | [5] -2.95% | [6] 5.05%

O=C(C(F)(F)Cl)C(F)(F)Cl
inactive: [1] 13.8% | [2] -14.9% | [3] 6.85% | [4] 15.6% | [5] -15.2% | [6] 24.3%

CCC1(N)C(=O)OCc2c1cc1n(c2=O)Cc2cc3ccccc3nc2-1 (stereo unspecified)
inactive: [1] 4.8% | [2] -17.5% | [3] -39.6% | [4] -7.75% | [5] -17.1% | [6] -12.3%
